Data as given in PubChem BioAssay (NCATS).
Records with an inconclusive call do not appear. Calls of active or inactive are those of the source. Unless noted, calls come from the whole dose curve; as a rule, active = well fitted curve in the direction sought with a large enough effect; inconclusive = small, poorly fitted or top-dose-only effect, or another doubt; inactive = no such curve, though single readings can be large; an effect the other way counts as inactive or inconclusive.

Legend:
Furin (Homo sapiens) = Furin (Homo sapiens) (UniProt P09958); assay: Furin counterscreen qHTS for Zika virus inhibitors (AID 1347149); note: nearly all actives have a fitted effect of over 70% in size; note: potency is the fitted concentration of half-maximal effect;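 for activity change, negative = inhibition: purified recombinant full-length human furin enzyme at 5 nM; fluorescence gain from furin cutting a BOC-RVRR-AMC peptide substrate over 15 min; top concentration of the series differs between compounds; plate controls were no-inhibitor control for no effect and no-enzyme control for full effect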
Method in brief: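 Fluorogenic cleavage of BOC-RVRR-AMC (2 microM final, Km ~15 µM) was monitored (ex 340, em 450 nm) at 37C after 15 min RT preincubation of 5 nM furin with compounds in HEPES pH 7.0 buffer with CaCl2 and Triton X-100. Percent inhibition was fitted to a 4-parameter Hill curve.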

[1] = Confirmatory screen GU Rhodamine qHTS for Zika virus inhibitors qHTS (AID 1347157); note: nearly all actives have a fitted effect of over 70% in size; note: potency is the fitted concentration of half-maximal effect;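 for activity change, negative = inhibition: plate controls were no-inhibitor wells for no effect and no-enzyme wells for full effect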
Method in brief: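 Compounds, tested up to 114 microM, were incubated for 15 minutes with 25 nM unlinked NS2B-NS3 protease at pH 8.0. Cleavage of 1.5 microM Rhodamine110 substrate was then followed by fluorescence for 15 minutes.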

[2] = test system: Zika virus NS2B-NS3 protease; assay: Primary screen GU AMC qHTS for Zika virus inhibitors (AID 1347154); note: nearly all actives have a fitted effect of over 70% in size; note: potency is the fitted concentration of half-maximal effect;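 for activity change, negative = inhibition: 0% = no-inhibitor control and -100% = no-enzyme control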
Method in brief: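 Unlinked Zika NS2B hydrophilic domain–NS3 protease complex at 25 nM in 10 mM Tris-HCl pH 8.0, 0.01% Tween 20, with an AMC peptide substrate. Fluorescence change (340/450 nm) over 15 min at room temperature, normalized to controls, fitted to 4-parameter Hill.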

[3] = Confirmatory screen NINDS Rhodamine qHTS for Zika virus inhibitors (AID 1347161); note: nearly all actives have a fitted effect of over 60% in size; note: potency is the fitted concentration of half-maximal effect;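 for activity change, negative = inhibition: purified Zika NS2B-NS3 protease with linked NS2B cofactor domain and Rhodamine110 peptide substrate; plate controls were no-inhibitor control for no effect and no-enzyme control for full effect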
Method in brief: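 Rhodamine110-peptide cleavage (1.5 µM substrate) by 25 nM linked NS2B-NS3 enzyme at pH 8.0 (Tris, Tween 20), after 15 min RT preincubation with compounds; 15-min fluorescence change normalized to controls and Hill-fitted.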

[4] = Tertiary RLuc qRT-PCR qHTS assay for Zika virus inhibitors (AID 1347169); note: nearly all actives have a fitted effect of over 55% in size; note: potency is the fitted concentration of half-maximal effect; for activity change, negative = inhibition: top concentration of the series differs between compounds; % is set by controls: 0 for no effect and ±100 for the full control effect
Method in brief: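 Vero cells (1,000/well) infected with recombinant ZIKV-RLuc (Cambodian) at MOI 1-2 after compound addition, 48-72 hrs at 37 degrees C. Live-cell Renilla luciferase substrate added; luminescence read after 1-1.5 hrs.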

[5] = Primary qHTS for small molecule stabilizers of the endoplasmic reticulum resident proteome: Secreted ER Calcium Modulated Protein (SERCaMP) assay (AID 1508630); note: % is set by controls: 0 for no effect and ±100 for the full control effect
Method in brief: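 GLuc-SERCaMP-expressing SH-SY5Y cells, pretreated 16 h with compound, are challenged with thapsigargin to empty ER calcium stores; after 4 h, coelenterazine is added directly to the medium and luminescence is imaged.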

[6] = ZIKV-mCherry secondary qHTS for Zika virus inhibitors (AID 1347158); note: potency is the fitted concentration of half-maximal effect; for activity change, negative = inhibition: top concentration of the series differs between compounds
Method in brief: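 Vero cells (5,000/well) were given compound, then infected with ZIKV-mCherry at MOI 1 for 48–72 h at 37 °C. After PFA fixation and Hoechst staining, imaging gave percent mCherry-positive cells. The positivity threshold was RFU above 450, 3 SD over negative controls.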

[7] = test system: Zika virus NS2B-NS3 protease (linked); assay: 384 well plate NINDS AMC confirmatory qHTS for Zika virus inhibitors (AID 1347163); note: nearly all actives have a fitted effect of over 50% in size; note: potency is the fitted concentration of half-maximal effect;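 for activity change, negative = inhibition: linked protease at 5 30 or 60 nM final depending on run; fluorescence of AMC released from Ac-VKTGKR-AMC peptide cleaved by the protease; top concentration of the series differs between compounds; 0% = no-inhibitor control and -100% = no-enzyme control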
Method in brief: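 Linked NS2B-NS3 protease (final 5 nM, 30 nM or 60 nM) was preincubated with compounds (final up to 1 mM) for ~15 minutes. Ac-VKTGKR-AMC substrate (final 30 microM) then reacted for 25 minutes at room temperature in the dark. Fluorescence (ex 355/em 460 nm) was normalized to no-enzyme and no-inhibitor controls.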

[8] = test system: Zika virus NS2B-NS3 protease (linked construct); assay: 384 well plate NINDS Rhodamine confirmatory qHTS for Zika virus inhibitors (AID 1347164);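 note: fluorescence from protease cleavage of Ac-LKRR-rhodamine 110 substrate; potency is the fitted concentration of half-maximal effect; nearly all actives have a fitted effect of over 65% in size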
Method in brief: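 Linked NS2B-NS3 protease (final 5, 30 or 60 nM) preincubated ~15 minutes with compounds, then 10 microM Ac-LKRR-Rhodamine 110 added. Fluorescence (485/538 nm) read after 25 minutes at room temperature, normalized to no-enzyme and no-inhibitor controls.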

[9] = test system: Zika virus NS2B-NS3 protease (linked construct); assay: Confirmatory screen NINDS AMC qHTS for Zika virus inhibitors (AID 1347152); note: nearly all actives have a fitted effect of over 70% in size; note: potency is the fitted concentration of half-maximal effect;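 for activity change, negative = inhibition: AMC fluorescence gain from cleaved Bz-Nle-KRR-AMC substrate over 15 min; top concentration of the series differs between compounds; 0% = no-inhibitor control and -100% = no-enzyme control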
Method in brief: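 Linked NS2B-NS3 protease, 1 nM, in 10 mM Tris-HCl pH 8.0, 0.01% Tween 20; compounds preincubated 15 min at room temperature. Nle-KRR-AMC 10 microM (Km 18.3 µM); 15-min fluorescence change (340/450 nm) fitted to 4-parameter Hill.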

[10] = test system: Zika virus NS2B-NS3 protease (unlinked complex); assay: Confirmatory screen GU AMC qHTS for Zika virus inhibitors (AID 1347153); note: nearly all actives have a fitted effect of over 70% in size;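 for Potency: enzyme at 25 nM with substrate at 10 µM below its Km of 18.3 µM; potency is the fitted concentration of half-maximal effect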
Method in brief: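 Unlinked NS2B-NS3 complex (25 nM) in 10 mM Tris-HCl pH 8.0, 0.01% Tween 20 preincubated 15 min with compound, then 10 microM Bz-Nle-KRR-AMC (Km 18.3 µM). Fluorescence change over 15 min, normalized, Hill-fitted.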

[11] = biological target: Cytochrome P450 3A4 (Homo sapiens) (UniProt P08684); assay: qHTS Assay for Inhibitors and Substrates of Cytochrome P450 3A4 (AID 884); note: % is set by controls: 0 for no effect and ±100 for the full control effect; nearly all actives have a fitted effect of over 50% in size
Method in brief: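 20 nM human CYP3A4 with 25 uM Luciferin-PPXE (at KM) in 200 mM KPO4, preincubated 10 min with compound; NADPH regeneration started a 60 min RT reaction. Luciferin detected by luminescence, normalized to 57 uM ketoconazole as full inhibition.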

[12] = Confirmation and Secondary Assay for Modulators of Hemoglobin Beta Chain Splicing at IVS2 654 locus (AID 910);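 note: HeLa cells stably carrying EGFP split by mutant beta-globin IVS2-654 intron; % of control where 0% means no effect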
Method in brief: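 HeLa cells stably expressing EGFP interrupted by β-globin IVS2-654 intron, seeded overnight in Opti-MEM/2% FCS, then treated 2 days at 37 °C. Restored splicing read as total peak GFP intensity per well by laser scanning cytometry (488 nm excitation, 500–520 nm emission); 500 nM antisense PNA as control.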

[13] = Confirmation and Secondary Assay for Modulators of Hemoglobin Beta Chain Splicing at IVS2 705 locus (AID 930);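 note: HeLa cells stably expressing the EGFP-705 splicing reporter; % of control where 0% means no effect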
Method in brief: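 HeLa cells stably carrying EGFP interrupted by mutant beta-globin IVS2-705 intron (CMV-driven) were seeded at 500 cells/well, treated next day with compound for 2 days at 37C; corrected splicing restores EGFP, read as total peak GFP intensity per well.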

[14] = qHTS Assay for Lipid Storage Modulators (AID 1519; calls by dose curve); conditions: Drosophila S3 cells, BODIPY lipid droplet/cell ratio, laser cytometry, cells loaded with oleic acid; for activity change, negative = inhibition: at 57.5 µM (top of the series)
Method in brief: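 Cells seeded at 5,000 per well were treated with compounds over a concentration series and loaded with oleic acid (400 uM, as added). Lipid droplet fluorescence (488 nm excitation, 500-530 nm channel) was read by laser-scanning cytometry and normalized to 20 uM Triacsin C.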

[15] = Vero cells viability qHTS for Zika virus inhibitors (AID 1347167); note: % is set by controls: 0 for no effect and ±100 for the full control effect
Method in brief: (§1)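 Cells seeded at 2.5 x 10^5 cells/mL in DMEM with 4% FBS and attached overnight at 37 degrees C, then exposed to compound for 24 to 48 hours. Viability read as ATP content by CellTiter Glo luminescence.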

[16] = HepG2 cells viability qHTS for Zika virus inhibitors (AID 1347168); note: % is set by controls: 0 for no effect and ±100 for the full control effect
Method in brief: as §1

[17] = biological target: Ubiquitin carboxyl-terminal hydrolase 1 (Homo sapiens) (UniProt O94782); assay: Inhibitors of USP1/UAF1: Pilot qHTS (AID 504865); note: potency is the fitted concentration of half-maximal effect; nearly all actives have a fitted effect of over 35% in size
Method in brief: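 USP1/UAF1 complex at 1 nM preincubated 15 min at room temperature with compound, then Ub-Rho substrate added at 150 nM final. Fluorescence (480/540 nm) read kinetically in 50 mM HEPES pH 7.8, 0.5 mM EDTA, 1 mM TCEP, 0.1 mg/ml BSA, 0.01% Tween-20.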

[18] = measured here: cell count channel max response
[19] = measured here: lipid channel max response

Sequence of Furin (Homo sapiens) (P09958 whole entry, looked up): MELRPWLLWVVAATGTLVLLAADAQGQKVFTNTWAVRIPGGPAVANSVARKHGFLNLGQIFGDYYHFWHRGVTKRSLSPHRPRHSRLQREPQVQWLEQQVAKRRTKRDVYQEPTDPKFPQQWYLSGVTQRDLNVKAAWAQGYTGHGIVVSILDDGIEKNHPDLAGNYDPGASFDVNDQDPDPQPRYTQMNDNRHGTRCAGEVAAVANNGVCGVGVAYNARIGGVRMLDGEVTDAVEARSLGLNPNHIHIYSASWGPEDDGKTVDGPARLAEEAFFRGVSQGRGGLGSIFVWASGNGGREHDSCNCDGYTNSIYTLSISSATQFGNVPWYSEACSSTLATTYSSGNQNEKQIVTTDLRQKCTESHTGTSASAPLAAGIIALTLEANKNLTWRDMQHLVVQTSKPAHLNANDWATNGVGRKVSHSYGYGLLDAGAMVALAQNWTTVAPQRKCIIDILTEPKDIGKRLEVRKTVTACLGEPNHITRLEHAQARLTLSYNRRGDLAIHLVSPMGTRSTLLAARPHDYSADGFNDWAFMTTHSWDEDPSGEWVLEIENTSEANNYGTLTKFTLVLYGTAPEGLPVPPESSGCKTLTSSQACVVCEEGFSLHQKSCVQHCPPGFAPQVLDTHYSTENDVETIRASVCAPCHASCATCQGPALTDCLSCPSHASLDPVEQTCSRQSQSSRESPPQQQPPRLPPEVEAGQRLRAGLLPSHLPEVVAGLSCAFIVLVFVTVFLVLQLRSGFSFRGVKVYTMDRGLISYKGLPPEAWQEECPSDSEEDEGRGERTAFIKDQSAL
Sequence of Cytochrome P450 3A4 (Homo sapiens) (P08684 whole entry, looked up): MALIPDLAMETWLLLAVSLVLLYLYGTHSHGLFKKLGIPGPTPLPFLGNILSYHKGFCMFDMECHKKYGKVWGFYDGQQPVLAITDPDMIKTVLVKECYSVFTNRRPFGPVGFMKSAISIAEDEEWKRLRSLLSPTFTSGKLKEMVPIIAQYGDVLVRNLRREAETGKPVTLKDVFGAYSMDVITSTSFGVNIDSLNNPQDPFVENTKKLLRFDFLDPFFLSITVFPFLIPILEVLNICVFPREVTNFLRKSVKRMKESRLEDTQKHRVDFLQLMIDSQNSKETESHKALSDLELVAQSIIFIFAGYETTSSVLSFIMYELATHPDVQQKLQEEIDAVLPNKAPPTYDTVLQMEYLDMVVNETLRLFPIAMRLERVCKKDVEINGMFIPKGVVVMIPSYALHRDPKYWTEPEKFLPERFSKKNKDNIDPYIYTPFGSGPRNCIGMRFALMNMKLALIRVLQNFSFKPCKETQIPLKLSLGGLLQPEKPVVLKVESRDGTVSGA
Sequence of Ubiquitin carboxyl-terminal hydrolase 1 (Homo sapiens) (O94782 whole entry, looked up): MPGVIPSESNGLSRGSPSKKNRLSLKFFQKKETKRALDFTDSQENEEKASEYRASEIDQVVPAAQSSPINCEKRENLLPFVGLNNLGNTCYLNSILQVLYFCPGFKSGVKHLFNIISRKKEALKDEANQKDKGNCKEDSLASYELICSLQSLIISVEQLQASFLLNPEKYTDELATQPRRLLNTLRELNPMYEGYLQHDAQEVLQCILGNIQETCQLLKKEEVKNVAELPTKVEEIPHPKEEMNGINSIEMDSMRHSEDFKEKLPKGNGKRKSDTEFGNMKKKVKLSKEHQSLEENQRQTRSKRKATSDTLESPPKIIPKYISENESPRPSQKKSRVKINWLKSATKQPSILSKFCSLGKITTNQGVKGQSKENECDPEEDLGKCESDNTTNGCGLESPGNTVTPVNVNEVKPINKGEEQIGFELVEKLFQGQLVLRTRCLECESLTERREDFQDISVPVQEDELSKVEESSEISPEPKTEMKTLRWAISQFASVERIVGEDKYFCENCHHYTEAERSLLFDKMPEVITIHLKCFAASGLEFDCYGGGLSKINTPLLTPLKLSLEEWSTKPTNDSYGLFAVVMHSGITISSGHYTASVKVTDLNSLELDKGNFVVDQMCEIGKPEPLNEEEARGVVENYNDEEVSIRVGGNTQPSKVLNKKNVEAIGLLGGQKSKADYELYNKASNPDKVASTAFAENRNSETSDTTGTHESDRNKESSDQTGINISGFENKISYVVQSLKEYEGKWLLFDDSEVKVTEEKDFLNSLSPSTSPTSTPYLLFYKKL

Cc1ccc(C(=O)Nc2ccc(C(=O)OCc3cc(=O)n4nc(C5CC5)sc4n3)cc2)cc1
inactive: Potency (Furin (Homo sapiens)) | Potency [1]

Cc1cc(=O)c2c(O)c3c(O)cc(O)c4c5c(O)cc(O)c6c(O)c7c(=O)cc(C)c8c1c2c(c34)c(c65)c78
inactive: Potency (Furin (Homo sapiens)) | Potency [2] | Potency [1] | Potency [3] | Potency [4] | Potency [5]

O=C(O)c1ccc2c(ccc3nn(-c4ccc(/C=C/c5ccc(-n6nc7ccc8cc(C(=O)O)ccc8c7n6)cc5[S+](=O)([O-])[O-])c([S+](=O)([O-])[O-])c4)nc32)c1
inactive: Potency (Furin (Homo sapiens)) | Potency [7] | Potency [4]
active: Potency [1] 2.82 µM | Potency [6] 4.47 µM | Potency [3] 6.31 µM | Potency [8] 12.6 µM

O=C(O)c1ccc(-c2ccc(C(F)(F)F)cc2)cc1
inactive: Potency (Furin (Homo sapiens)) | Potency [9] | Potency [10] | Potency [4]

Nc1cc(N)c(N=Nc2ccc(S(=O)(=O)Nc3nccs3)cc2)cc1N=Nc1ccc(S(=O)(=O)Nc2nccs2)cc1
inactive: Potency [4]
active: Potency (Furin (Homo sapiens)) 39.8 µM | Potency [9] 12.6 µM | Potency [7] 63.1 µM | Potency [8] 20 µM

CN(Cc1cnc2nc(N)nc(N)c2n1)c1ccc(C(=O)NC(CCC(=O)O)C(=O)O)cc1 (stereo not given)
active: Potency (Furin (Homo sapiens)) 21.5 µM
16%: max response [14, 19]
7.14%: max response [14, 18]
inactive: Potency [11] | outcome [12] | outcome [13] | activity change, negative = inhibition [14] 6.64% | Potency [9] | Potency [10] | Potency [15] | Potency [16] | Potency [4] | Potency [5]

Cc1ncccc1OCC1CN(Cc2cccc(C(F)(F)F)c2)C(=O)c2c(ccnc2-c2ccc(OCC(=O)O)cc2)O1 (stereo not given)
inactive: Potency (Furin (Homo sapiens)) | Potency [9] | Potency [10] | Potency [4]

O=C(OC1Cc2c(O)cc(O)cc2OC1c1cc(O)c(O)c(O)c1-c1c(C2Oc3cc(O)cc(O)c3CC2O)cc(O)c(O)c1O)c1cc(O)c(O)c(O)c1 (stereo not given)
active: Potency [17] 44.7 µM | Potency (Furin (Homo sapiens)) 17.5 µM | Potency [10] 44.1 µM | Potency [7] 22.4 µM | Potency [8] 17.8 µM
inactive: Potency [11] | outcome [12] | outcome [13] | activity change, negative = inhibition [14] 6.85% | Potency [6] | Potency [4]
18.1%: max response [14, 18]
26.1%: max response [14, 19]

CCN(CC)c1ccc(/C=N/NC(=O)c2ccc(O)cc2)cc1
inactive: Potency [9] | Potency [15] | Potency [16] | Potency [4] | Potency [5]
active: Potency (Furin (Homo sapiens)) 24.1 µM

O=C(O)c1cccc(-c2ccc(OC(F)(F)F)cc2)c1
inactive: Potency (Furin (Homo sapiens)) | Potency [9] | Potency [6] | Potency [7] | Potency [4]

CCc1ccc(S(=O)(=O)Nc2cc3c(C(=O)OCc4ccccc4)c(C)oc3c3ccccc23)cc1
inactive: Potency (Furin (Homo sapiens)) | Potency [1]

CS(=O)(=O)c1ccc(Nc2ccc3c(c2)OCO3)c([N+](=O)[O-])c1
inactive: Potency (Furin (Homo sapiens)) | Potency [9] | Potency [10] | Potency [4]

CCOC(=O)c1c(-c2ccccc2)oc2ccc(NS(=O)(=O)c3ccc(C(C)C)cc3)cc12
inactive: Potency [1]
active: Potency (Furin (Homo sapiens)) 46.9 µM

O=C(O)COc1ccc(-c2nccc3c2C(=O)N(Cc2cccc(C(F)(F)F)c2)CC(CNC(=O)c2cccc(Cl)c2)O3)cc1 (stereo not given)
inactive: Potency (Furin (Homo sapiens)) | Potency [7] | Potency [4]
active: Potency [10] 49.4 µM | Potency [8] 22.4 µM

Cc1ccc(C(=O)Nc2ccc(C(=O)OCc3cc(=O)n4c5c(sc4n3)CCCC5)cc2)cc1
active: Potency (Furin (Homo sapiens)) 41.8 µM
inactive: Potency [1]

Clc1nc2n[nH]nc2nc1Cl
inactive: Potency [6] | Potency [4]
active: Potency (Furin (Homo sapiens)) 39.8 µM | Potency [9] 22.4 µM

N#Cc1ccccc1S(=O)(=O)N[C@H]1CO[C@H]2[C@@H]1OC[C@H]2OC(=O)Nc1ccc(Oc2ccccc2)cc1
active: Potency [4] 7.39 µM
inactive: Potency (Furin (Homo sapiens)) | Potency [9] | Potency [10]

COC(=O)[C@H](Cc1ccc(OC)cc1)NC(=O)[C@H]1CN(S(=O)(=O)c2ccccc2)CCN1S(=O)(=O)c1ccccc1
inactive: Potency (Furin (Homo sapiens)) | Potency [9] | Potency [10] | Potency [4]

CC1(C(=O)O)NCCc2cc(O)c(O)cc21 (stereo not given)
active: Potency (Furin (Homo sapiens)) 24.1 µM | Potency [2] 10.6 µM | Potency [3] 27.8 µM
inactive: Potency [7] | Potency [15] | Potency [16] | Potency [4] | Potency [5]

O=C(O)c1ccc(-c2ccc(OC(F)(F)F)cc2)cc1
inactive: Potency (Furin (Homo sapiens)) | Potency [9] | Potency [10] | Potency [4]

N#Cc1ccccc1OCC1CN(Cc2cccc(C(F)(F)F)c2)C(=O)c2c(ccnc2-c2ccc(OCC(=O)O)cc2)O1 (stereo not given)
inactive: Potency (Furin (Homo sapiens)) | Potency [9] | Potency [4]
active: Potency [7] 70.8 µM | Potency [8] 56.2 µM

CC(=O)C(N=Nc1ccc(S(=O)(=O)Nc2ccccn2)cc1)C(=O)Nc1ccc(Cl)cc1 (stereo not given)
active: Potency [9] 44.7 µM | Potency [3] 20 µM | Potency [7] 22.4 µM | Potency [8] 25.1 µM
inactive: Potency (Furin (Homo sapiens)) | Potency [6] | Potency [4]

Cc1ccc(NC(=O)c2ccc3c(O)c(S(=O)(=O)c4ccc(Cl)cc4)c(=O)[nH]c3c2)cc1
inactive: Potency (Furin (Homo sapiens)) | Potency [6] | Potency [4]
active: Potency [1] 22.4 µM | Potency [3] 6.31 µM | Potency [7] 251 µM | Potency [8] 35.5 µM

O=C(O)c1ccc(C2Nc3ccccc3-c3nnc(SCc4ccc(Cl)cc4)nc3O2)cc1 (stereo not given)
active: Potency [1] 20 µM | Potency [3] 15.8 µM | Potency [7] 316 µM | Potency [8] 89.1 µM
inactive: Potency (Furin (Homo sapiens)) | Potency [6] | Potency [4]
